Measurements as given in PubChem BioAssay (NCATS).
Records with an inconclusive call do not appear. Active and inactive are the calls of the source. Unless noted, calls come from the whole dose curve; as a rule, active = well fitted curve in the direction sought with a large enough effect; inconclusive = small, poorly fitted or top-dose-only effect, or another doubt; inactive = no such curve, though single readings can be large; an effect the other way counts as inactive or inconclusive.

Columns and labels:
[1] = target: Cytochrome P450 3A4 (Homo sapiens) (UniProt P08684); assay: qHTS Assay for Inhibitors and Substrates of Cytochrome P450 3A4 (AID 884); note: % is set by controls: 0 for no effect and ±100 for the full control effect; nearly all actives have a fitted effect of over 50% in size
Procedure, shortened: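 20 nM human CYP3A4 with 25 uM Luciferin-PPXE (at KM) in 200 mM KPO4, preincubated 10 min with compound; NADPH regeneration started a 60 min RT reaction. Luciferin detected by luminescence, normalized to 57 uM ketoconazole as full inhibition.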

[2] = Confirmation and Secondary Assay for Modulators of Hemoglobin Beta Chain Splicing at IVS2 654 locus (AID 910);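 note: HeLa cells stably carrying EGFP split by mutant beta-globin IVS2-654 intron; % of control where 0% means no effect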
Procedure, shortened: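 HeLa cells stably expressing EGFP interrupted by β-globin IVS2-654 intron, seeded overnight in Opti-MEM/2% FCS, then treated 2 days at 37 °C. Restored splicing read as total peak GFP intensity per well by laser scanning cytometry (488 nm excitation, 500–520 nm emission); 500 nM antisense PNA as control.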

[3] = Confirmation and Secondary Assay for Modulators of Hemoglobin Beta Chain Splicing at IVS2 705 locus (AID 930);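 note: HeLa cells stably expressing the EGFP-705 splicing reporter; GFP fluorescence per well restored by corrected splicing of the IVS2-705 intron in EGFP; % of control where 0% means no effect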
Procedure, shortened: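 Stable HeLa line with EGFP disrupted by mutant beta-globin intron 2 (705). Overnight attachment, then 2 days of compound at 37C, 5% CO2. Signal: peak GFP intensity summed over objects 5-250 µm.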

[4] = target: ATP-dependent 6-phosphofructokinase (Trypanosoma brucei brucei) (UniProt O15648); assay: qHTS Assay to Find Inhibitors of T. brucei phosphofructokinase: hit validation (AID 492961);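 note: luminescence reports ADP formed as PFK phosphorylates fructose-6-phosphate with ATP; % is set by controls: 0 for no effect and ±100 for the full control effect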
Procedure, shortened: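 Compounds titrated; %activity normalized to 0x and 1x enzyme controls, curve-fitted. Readout: ADP-Glo luminescence after 45 min room-temperature reaction of 1.25 nM PFK, 0.1 mM ATP, 0.5 mM F6P, pH 8.0.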

[5] = target: Ubiquitin carboxyl-terminal hydrolase 1 (Homo sapiens) (UniProt O94782); assay: Inhibitors of USP1/UAF1: Pilot qHTS (AID 504865);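 note: rhodamine fluorescence freed from ubiquitin-rhodamine substrate followed over time; top concentration of the series differs between compounds; % is set by controls: 0 for no effect and ±100 for the full control effect; nearly all actives have a fitted effect of over 35% in size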
Procedure, shortened: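 USP1/UAF1 complex (1nM) preincubated with compound 15 min at room temperature, then Ub-Rho substrate (150nM final) added. Fluorescence read kinetically at 480/540 nm, 6 reads every 60 seconds. Buffer: 50mM HEPES pH 7.8, 0.5mM EDTA, 0.1 mg/ml BSA, 1mM TCEP, 0.01% Tween-20.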

[6] = target: Luciferin 4-monooxygenase (Photinus pyralis) (UniProt P08659); assay: Biochemical firefly luciferase enzyme assay for NPC (AID 624030);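 note: purified P. pyralis luciferase at 10 nM with luciferin and ATP substrate; 0% = DMSO and -100% = full luciferase inhibition by PTC124 control; nearly all actives have a fitted effect of over 70% in size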
Procedure, shortened: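 Purified P. pyralis luciferase at 10 nM in 50 mM Tris Acetate (final), luminescence read within 5 minutes of enzyme addition to compounds. Activity normalised to PTC124 versus DMSO; concentration-response curves classed by r2, magnitude and activity.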

[7] = S16 Schwann cell PMP22 intronic element firefly luciferase assay (AID 624032);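 note: plate controls were DMSO for no effect and PTC124 positive control mean for full effect; nearly all actives have a fitted effect of over 30% in size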
Procedure, shortened: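 Rat S16 Schwann cells stably carrying firefly luciferase driven by a PMP22 intronic element, in 10% FBS, treated 24 h at 37 C. ONE-Glo luminescence normalized to PTC124 control and DMSO (0%); curves classed by r2, magnitude and activity.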

[8] = S16 Schwann cell PMP22 intronic element beta-lactamase assay (AID 624044; calls by dose curve;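 note: 0% = DMSO and -100% = potassium clavulanate positive control; nearly all actives have a fitted effect of over 15% in size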)
Procedure, shortened: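 Rat S16 Schwann cells with beta-Lac driven by a PMP22 intronic element, compound-treated 24 h at 37 °C. LiveBLAzer FRET B/G read: 460 nm normalized to potassium clavulanate vs DMSO; 535 nm FRET as viability; concentration-effect curves classified.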

[9] = qHTS profiling for inhibitors of Plasmodium falciparum proliferation (AID 504749);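 note: 0% = DMSO vehicle and full inhibition = artemisinin control; nearly all actives have a fitted effect of over 60% in size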; settings: P. falciparum in erythrocytes, SYBR Green DNA, 72 h, at 28.7 µM (top of the series)
Procedure, shortened: (§1)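 Readout was DNA-dye fluorescence from lysed cultures, ex 485/em 535 nm. Parasitized red cells had grown 72 h with compound; data scaled between 0.29 uM artemisinin and DMSO wells and corrected using vehicle-only plates.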

3D7 = assay: as above; settings: P. falciparum in erythrocytes, SYBR Green DNA, 72 h; series mostly up to 12.8 µM
Procedure, shortened: as §1

7G8 = assay: as above; settings: P. falciparum in erythrocytes, SYBR Green DNA, 72 h; series mostly up to 12.8 µM
Procedure, shortened: as §1

AA1029 = assay: as above; settings: P. falciparum in erythrocytes, SYBR Green DNA, 72 h; series mostly up to 12.8 µM
Procedure, shortened: as §1

AS120 = assay: as above; settings: P. falciparum in erythrocytes, SYBR Green DNA, 72 h; series mostly up to 12.8 µM
Procedure, shortened: as §1

ATS189 = assay: as above; settings: P. falciparum in erythrocytes, SYBR Green DNA, 72 h; series mostly up to 12.8 µM
Procedure, shortened: as §1

ATS95 = assay: as above; settings: P. falciparum in erythrocytes, SYBR Green DNA, 72 h; series mostly up to 12.8 µM
Procedure, shortened: as §1

C2A = assay: as above; settings: P. falciparum in erythrocytes, SYBR Green DNA, 72 h; series mostly up to 12.8 µM
Procedure, shortened: as §1

CP185 = assay: as above; settings: P. falciparum in erythrocytes, SYBR Green DNA, 72 h; series mostly up to 12.8 µM
Procedure, shortened: as §1

CP191 = assay: as above; settings: P. falciparum in erythrocytes, SYBR Green DNA, 72 h; series mostly up to 12.8 µM
Procedure, shortened: as §1

CP192 = assay: as above; settings: P. falciparum in erythrocytes, SYBR Green DNA, 72 h; series mostly up to 12.8 µM
Procedure, shortened: as §1

CP194 = assay: as above; settings: P. falciparum in erythrocytes, SYBR Green DNA, 72 h; series mostly up to 12.8 µM
Procedure, shortened: as §1

CP201 = assay: as above; settings: P. falciparum in erythrocytes, SYBR Green DNA, 72 h; series mostly up to 12.8 µM
Procedure, shortened: as §1

CP203 = assay: as above; settings: P. falciparum in erythrocytes, SYBR Green DNA, 72 h; series mostly up to 12.8 µM
Procedure, shortened: as §1

CP211 = assay: as above; settings: P. falciparum in erythrocytes, SYBR Green DNA, 72 h; series mostly up to 12.8 µM
Procedure, shortened: as §1

CP215 = assay: as above; settings: P. falciparum in erythrocytes, SYBR Green DNA, 72 h; series mostly up to 12.8 µM
Procedure, shortened: as §1

CP217 = assay: as above; settings: P. falciparum in erythrocytes, SYBR Green DNA, 72 h; series mostly up to 12.8 µM
Procedure, shortened: as §1

CP237 = assay: as above; settings: P. falciparum in erythrocytes, SYBR Green DNA, 72 h; series mostly up to 12.8 µM
Procedure, shortened: as §1

CP238 = assay: as above; settings: P. falciparum in erythrocytes, SYBR Green DNA, 72 h; series mostly up to 12.8 µM
Procedure, shortened: as §1

CP247 = assay: as above; settings: P. falciparum in erythrocytes, SYBR Green DNA, 72 h; series mostly up to 12.8 µM
Procedure, shortened: as §1

CP250 = assay: as above; settings: P. falciparum in erythrocytes, SYBR Green DNA, 72 h; series mostly up to 12.8 µM
Procedure, shortened: as §1

CP252 = assay: as above; settings: P. falciparum in erythrocytes, SYBR Green DNA, 72 h; series mostly up to 12.8 µM
Procedure, shortened: as §1

CP256 = assay: as above; settings: P. falciparum in erythrocytes, SYBR Green DNA, 72 h; series mostly up to 12.8 µM
Procedure, shortened: as §1

CP260 = assay: as above; settings: P. falciparum in erythrocytes, SYBR Green DNA, 72 h; series mostly up to 12.8 µM
Procedure, shortened: as §1

CP262 = assay: as above; settings: P. falciparum in erythrocytes, SYBR Green DNA, 72 h; series mostly up to 12.8 µM
Procedure, shortened: as §1

Ubiquitin carboxyl-terminal hydrolase 1 (Homo sapiens), sequence (O94782 whole entry, looked up): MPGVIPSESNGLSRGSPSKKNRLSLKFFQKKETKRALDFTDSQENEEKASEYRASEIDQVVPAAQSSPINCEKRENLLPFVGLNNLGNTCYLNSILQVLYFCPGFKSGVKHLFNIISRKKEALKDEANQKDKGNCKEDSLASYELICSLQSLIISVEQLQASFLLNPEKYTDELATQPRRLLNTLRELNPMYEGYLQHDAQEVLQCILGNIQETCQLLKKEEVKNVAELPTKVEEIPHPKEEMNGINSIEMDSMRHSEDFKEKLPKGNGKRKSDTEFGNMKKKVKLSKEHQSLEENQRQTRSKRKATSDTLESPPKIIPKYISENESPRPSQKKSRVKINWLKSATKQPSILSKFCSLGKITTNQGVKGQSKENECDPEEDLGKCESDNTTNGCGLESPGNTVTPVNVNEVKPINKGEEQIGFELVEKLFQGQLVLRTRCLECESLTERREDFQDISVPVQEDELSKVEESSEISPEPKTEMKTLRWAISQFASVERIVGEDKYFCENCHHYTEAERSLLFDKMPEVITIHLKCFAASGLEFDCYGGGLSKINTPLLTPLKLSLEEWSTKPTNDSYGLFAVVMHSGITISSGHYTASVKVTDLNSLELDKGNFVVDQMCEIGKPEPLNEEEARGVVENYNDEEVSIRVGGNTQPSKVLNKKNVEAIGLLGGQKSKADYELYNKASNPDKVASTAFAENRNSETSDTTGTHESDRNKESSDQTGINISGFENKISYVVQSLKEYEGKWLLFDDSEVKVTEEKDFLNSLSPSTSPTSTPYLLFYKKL
ATP-dependent 6-phosphofructokinase (Trypanosoma brucei brucei), sequence (O15648 whole entry, looked up): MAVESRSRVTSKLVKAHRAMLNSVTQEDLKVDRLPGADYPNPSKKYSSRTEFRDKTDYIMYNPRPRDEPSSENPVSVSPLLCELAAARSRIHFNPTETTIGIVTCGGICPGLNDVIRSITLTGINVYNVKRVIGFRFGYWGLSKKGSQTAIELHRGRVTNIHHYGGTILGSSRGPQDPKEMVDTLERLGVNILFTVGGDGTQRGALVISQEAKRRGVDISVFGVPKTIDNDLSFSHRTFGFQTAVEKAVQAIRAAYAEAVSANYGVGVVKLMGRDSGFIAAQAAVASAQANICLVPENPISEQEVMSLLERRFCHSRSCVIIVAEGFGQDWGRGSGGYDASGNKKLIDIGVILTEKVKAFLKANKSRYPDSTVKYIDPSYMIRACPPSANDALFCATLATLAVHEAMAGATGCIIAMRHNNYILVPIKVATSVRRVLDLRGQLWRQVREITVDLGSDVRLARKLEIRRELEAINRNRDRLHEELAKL
Luciferin 4-monooxygenase (Photinus pyralis), sequence (P08659 whole entry, looked up): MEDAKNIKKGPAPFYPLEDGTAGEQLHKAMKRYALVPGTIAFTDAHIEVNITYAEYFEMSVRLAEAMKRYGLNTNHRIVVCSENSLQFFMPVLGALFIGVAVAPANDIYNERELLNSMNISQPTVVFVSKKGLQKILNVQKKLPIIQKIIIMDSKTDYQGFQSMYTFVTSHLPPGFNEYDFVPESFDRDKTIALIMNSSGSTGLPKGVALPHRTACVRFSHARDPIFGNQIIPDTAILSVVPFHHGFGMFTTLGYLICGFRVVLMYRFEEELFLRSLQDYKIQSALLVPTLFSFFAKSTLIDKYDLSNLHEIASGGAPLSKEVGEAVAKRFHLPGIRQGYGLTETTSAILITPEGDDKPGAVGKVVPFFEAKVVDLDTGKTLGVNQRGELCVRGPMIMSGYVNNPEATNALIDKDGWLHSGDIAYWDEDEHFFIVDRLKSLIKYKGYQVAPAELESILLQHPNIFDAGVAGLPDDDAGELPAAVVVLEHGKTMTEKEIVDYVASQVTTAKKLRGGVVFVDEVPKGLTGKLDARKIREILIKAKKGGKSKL
Cytochrome P450 3A4 (Homo sapiens), sequence (P08684 whole entry, looked up): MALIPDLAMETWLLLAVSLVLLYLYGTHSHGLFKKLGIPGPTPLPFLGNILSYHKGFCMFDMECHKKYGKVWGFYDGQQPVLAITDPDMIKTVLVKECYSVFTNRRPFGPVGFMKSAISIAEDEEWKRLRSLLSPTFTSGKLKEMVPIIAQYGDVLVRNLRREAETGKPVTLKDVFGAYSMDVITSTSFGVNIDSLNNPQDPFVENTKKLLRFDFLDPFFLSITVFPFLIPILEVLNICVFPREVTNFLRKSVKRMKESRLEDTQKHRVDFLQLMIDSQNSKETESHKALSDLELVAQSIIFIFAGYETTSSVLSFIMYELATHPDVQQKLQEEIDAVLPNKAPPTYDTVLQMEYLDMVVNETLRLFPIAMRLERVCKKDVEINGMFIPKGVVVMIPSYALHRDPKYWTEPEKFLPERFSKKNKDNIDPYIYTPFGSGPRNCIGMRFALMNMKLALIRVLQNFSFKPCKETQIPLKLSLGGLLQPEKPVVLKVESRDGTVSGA

CN1CC(=O)N=C1N
inactive: Potency [1] | Potency [2] | Potency [3] | outcome [4] | Potency [5] | Potency [6] | Potency [7] | Potency [8] | activity, negative = inhibition ([9]; parasite line A) 1.94% | activity, negative = inhibition ([9]; parasite line B) 0.298% | Potency (3D7) | Potency (7G8) | Potency (AA1029) | Potency (AS120) | Potency (ATS189) | Potency (ATS95) | Potency (C2A) | Potency (CP185) | Potency (CP191) | Potency (CP192) | Potency (CP194) | Potency (CP201) | Potency (CP203) | Potency (CP211) | Potency (CP215) | Potency (CP217) | Potency (CP237) | Potency (CP238) | Potency (CP247) | Potency (CP250) | Potency (CP252) | Potency (CP256) | Potency (CP260) | Potency (CP262)
